Growth data for 40 compounds are collected here from PubChem BioAssay (NCI).

SMILES strings stand for the structures. Where “and” joins values, the source holds several entries; their conditions need not be identical. Equal values may be shown once. This is part of a sample that, as a whole, favours compounds with a hit. Of some 83,000 tested, about 20% had one in any assay.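 Values shown are percent growth following 48 h exposure of cells in 96-well plates to a single concentration of compound; below 10 was considered active.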 Values without a mark were called inactive. Calls of active or inactive are those of the source.

This assay has as its system MDA-MB-468 breast. Briefly: NCI-60 one-dose screen, 48 h (100 = growth as untreated, 0 = no growth, -100 = all killed). The following applies: 10 µM unless noted.
`CC(=O)c1c[nH]c2ccc(-c3ccnc(Nc4ccc(NC(=O)C5CCCC5)c(CN5CCOCC5)c4)n3)cc12`: the growth was -53.9% (active).

Turning to `COc1cccc(-c2cc(-c3cccs3)c(C#N)c(=O)[nH]2)c1`, the growth is 107%.

As to `CCOC(=O)c1ccc(NC(=O)CSC(N)=O)cc1`, the growth was 108%.

For `CC(=O)n1cc(C=O)c2ccccc21`, the growth is 112%.

Turning to `CS(=O)(=O)OC1CC(n2ccc(=O)[nH]c2=O)OC1COC(c1ccccc1)(c1ccccc1)c1ccccc1` (stereo not given), the growth was 110%.

On to `COC(=O)C1=C(C(=O)ON)[C@@H]2C=C[C@@]1([C@@H](Cc1ccccc1)Nc1ccccc1)O2`, for which the growth was -38.8% (active).

As for `Nc1nc(=S)c2[nH]cnc2[nH]1`, the growth is -13.1% (active).

As for `COc1ccc(-c2nnc(SCc3ccc(O)c4ncccc34)o2)cc1`, the growth was 51.2%.

On to `c1ccc2c(N=NSc3ncnc4nc[nH]c34)c3ccccc3nc2c1`, for which the growth is -55.1% (active).

Turning to `O=C1CSC(=S)N1/N=C/c1ccc(Cl)s1`, the growth was 105%.

As to `OCc1cnc2ccccc2c1NC1CCCCCC1`, the growth was 59.8%.

For `O=c1[nH]ncc(Br)c1Br`, the growth is -15.7% (active).

In the case of `COc1ccc(C(=O)c2cc3c(N)c(C(=O)Nc4ccccc4)sc3nc2C)cc1`, the growth was 3.89% (active).

For `COc1ccc(-c2nc(SCCC(C)C)nc(N/N=C(/C)c3ccc(C)cc3)c2C#N)cc1`, the growth is 105%.

With `O=C1/C(=C\c2ccco2)SC(=S)N1CCc1ccc(O)cc1`, the growth was 54.9%.

In the case of `O=C(/C(=C/c1ccc([N+](=O)[O-])cc1)SCc1ccc(F)cc1)c1ccc(Cl)cc1`, the growth was 76.4%.

For the compound `CCOC(=O)CSc1nnc(-c2cc3c([nH]c4ccccc43)c(-c3cccc(O)c3)n2)n1-c1ccc(C)cc1`, the growth was 27.2%.

For the compound `CCCCCCCCCCCCOc1ccccc1C=O`, the growth was 91.3%.

Regarding `O=C(O)c1cn(C2CC2)c2cc(N3CCN(C(=O)Nc4nc(-c5ccc(Br)cc5)cs4)CC3)c(F)cc2c1=O`, the growth was 13.7%.

Consider `CC1=C2CC/C(C)=C/CC[C@]3(C)O[C@H]3CC/C(C)=C/[C@H]2OC1`, for which the growth is 98.6%.

With `NC(=S)NN=C1CCC(C2CCCCC2)CC1` (stereo not given), the growth was 50.9% and 46.9%.

Take `Cc1ccccc1N1CCN(C2=C(Cl)C(=O)c3ncccc3C2=O)CC1`: the growth was -68.8% (active).

For the compound `CCC(CCNc1cc(OC)cc2cccnc12)CN1C(=O)c2ccccc2C1=O` (stereo not given), the growth is 7.31% (active).

As for `COc1ccc(C2CC(c3ccc(Nc4ccnc5cc(Cl)ccc45)cc3)=NN2C(C)=O)cc1` (stereo not given), the growth is 65.3%.

Consider `COc1ccc(/C=C2\CCCC3C2=Nc2ccccc2NC3c2ccc(OC)cc2)cc1` (stereo not given), for which the growth is 43.6%.

In the case of `Cc1ccc(C)n1-c1ccsc1C(=O)NNC(=O)CCl`, the growth is 88%.

For the compound `C=C(C)[C@@H]1CC[C@]2(C(=O)OC)CC[C@]3(C)[C@H](CC[C@@H]4[C@@](C)(CC/C(N)=N/O)[C@H](C(=C)C)CC[C@]43C)[C@@H]12`, the growth was 99.5%.

On to `O=C(Nc1cccc(Cl)c1)c1cc([N+](=O)[O-])ccc1O`, for which the growth was 31.3%.

Regarding `Cc1c(C(=O)O[C@H]2[C@@H]3[C@H](C)CC[C@H]3[C@]3(C)O[C@@]2(C2CCCCC2)C[C@H]3OC(=O)CO)ccc2ccccc12`, the growth was 22.5%.

Regarding `COc1ccc(-c2nc(SCC(=O)Nc3nc4ccc(C)cc4s3)[nH]c(=O)c2C#N)cc1OC`, the growth is 100%.

As for `C[C@@H]1C[C@H](N)C[C@H](c2ccncc2NC(=O)c2ccc(F)c(-c3c(F)cccc3F)n2)C1`, the growth was 22.3%.

`NC(Cc1ccc(O)cc1)C(=O)N/N=C/c1ccccc1O` (stereo not given): the growth is 108%.

As for `CC(=O)Nc1nc(C)c(C(=O)N/N=C/N2CCCCC2)s1`, the growth was 101%.

Turning to `CCCCCC(=O)N(CCCC)CCCC`, the growth is 97.8%.

Regarding `Ic1ccccc1I`, the growth is 98.9%.

As to `COc1ccc(Cc2cnc(N)nc2N)cc1OC`, the growth was 104%.

Consider `O=C(O)Cc1cccc2ccccc12`, for which the growth was 121%.

As for `CC#CC#Cc1cccc(=O)o1`, the growth was 29.3%.

As to `Clc1nccc2c(-c3csc(-c4c[nH]c5ccc(Br)cc45)n3)c[nH]c12`, the growth was 26.9%.

Regarding `CN1CCN(c2ccc(-c3cnc4c(-c5csc6ccccc56)cnn4c3)cc2)CC1`, the growth is -26.8% (active).
